Data from the supplement of paper PMC10981050.
“And” between values parts separate entries of the source, which are not always exact repeats. Equal entries are not always repeated. Structures can show the parent of a compound that is named as a salt.

What was measured:
Test in all cases: cell viability relative to vehicle control; higher = less cytotoxic
Conditions in all cases: 10 µM
K562 = test system: K562
In short: (§1)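 Mutant clones made by CRISPR editing and their isogenic wild-type counterparts, from four leukaemia lines, were exposed to a single 10 µM dose of each library compound for 48 h. The supernatant was then removed and CellTiter-Glo luminescence was read. Viability was reported as percent of the on-plate vehicle control.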

MARIMO = test system: MARIMO
In short: as §1

MOLM14 = test system: MOLM14
In short: as §1

OCI-AML2 = test system: OCI-AML2
In short: as §1

SMILES | cell viability (K562; SRSF2 genotype: SRSF2 P95H/wt) | cell viability (K562; SRSF2 genotype: SRSF2 wt/wt) [%] | cell viability (MARIMO; SRSF2 genotype: SRSF2 P95H/wt) [%] | cell viability (MARIMO; SRSF2 genotype: SRSF2 wt/wt) [%] | cell viability (MOLM14; SRSF2 genotype: SRSF2 P95H/wt) [%] | cell viability (MOLM14; SRSF2 genotype: SRSF2 wt/wt) [%] | cell viability (OCI-AML2; SRSF2 genotype: P95H/wt) [%] | cell viability (OCI-AML2; SRSF2 genotype: wt/wt) [%]
NC(=O)c1ccc(-c2nc(-c3ccccn3)c(-c3ccc4c(c3)OCO4)[nH]2)cc1 | 103% and 105% | 97.9 | 100 | 106 | 102 | 97.9 | 109 | 98.3
O[C@@H]1CO[C@H]2[C@@H]1OC[C@@H]2O [Isosorbide] | 102% and 111% | 105 | 107 | 104 | 99.6 | 105 | 118 | 99.5
Cc1coc2c1C(=O)C(=O)c1c-2ccc2c(C)cccc12 [Tanshinone I] | 66.7% and 48.1% | 41.4 | 70.6 | 63.4 | 76.1 | 48.3 | 57.5 | 60
CC(=O)OCC(=O)[C@@]1(O)CC[C@H]2[C@@H]3CCC4=CC(=O)CC[C@]4(C)[C@@]3(F)[C@@H](O)C[C@@]21C [Fludrocortisone acetate] | 110% and 103% | 104 | 105 | 109 | 111 | 102 | 113 | 119
O=C1CN(/N=C/c2ccc(-c3ccc([N+](=O)[O-])cc3)o2)C(=O)N1 [Dantrolene sodium hemiheptahydrate] | 93.8% and 97.3% | 104 | 96.4 | 104 | 100 | 101 | 100 | 94.3
COc1ccc(C2=NC(c3ccc(Cl)cc3)C(c3ccc(Cl)cc3)N2C(=O)N2CCNC(=O)C2)c(OC(C)C)c1 (stereo not drawn) [Nutlin-3b] | 90.3% and 93.2% | 89.3 | 87.5 | 97.1 | 77.2 | 86.7 | 84.5 | 89.8
O=C1Cc2ccccc2N1 [Oxindole] | 96.9% and 92% | 98.4 | 98.2 | 103 | 95 | 98.9 | 95.9 | 105
C[C@H]1[C@H](C)CC[C@]2(C(=O)O)CC[C@]3(C)C(=CC[C@@H]4[C@@]5(C)CC[C@H](O)C(C)(C)[C@@H]5CC[C@]43C)[C@H]12 [Ursolic acid (Malol)] | 96.5% and 93.7% | 90.6 | 87.2 | 102 | 98.2 | 97 | 81.4 | 92.8
CN1CCc2cc(Nc3ncc(C4CC4)c(NCCCNC(=O)C4CCC4)n3)ccc2C1 | 34.8% and 33.1% | 55.2 | 3.21 | 1.31 | 0.63 | 0.39 | 1.22 | 4.15
Cc1cc(=O)c2c(O)c3c(cc2o1)OC(C)(C)[C@@H](O[C@@H]1O[C@H](CO)[C@@H](O)[C@H](O)[C@H]1O)C3 [Sec-O-Glucosylhamaudol] | 105% and 101% | 114 | 106 | 98.7 | 109 | 101 | 94 | 91.3
COc1cc(-c2oc3cc(O)cc(O)c3c(=O)c2O[C@@H]2O[C@H](CO[C@@H]3O[C@@H](C)[C@H](O)[C@@H](O)[C@H]3O)[C@@H](O)[C@H](O)[C@H]2O)ccc1O [Narcissoside] | 108% and 102% | 106 | 102 | 103 | 107 | 105 | 103 | 109
Cc1c(-c2ccc(O)cc2)n(Cc2ccc(OCCN3CCCCCC3)cc2)c2ccc(O)cc12 [Bazedoxifene HCl] | 1.11% and 0.75% | 0.96 | 17.3 | 27.5 | 0.32 | 0.46 | 0.41 | 0.44
CC1(C)CCCC2(C)C1CCC1(C)OCCC12 (single isomer, unassigned; (-)) [(-)-Ambroxide] | 94.6% and 94.5% | 99.7 | 97.9 | 101 | 95.9 | 96.4 | 98 | 103
COc1cc2c(cc1O)CC[C@@H]1[C@@H]2CC[C@]2(C)[C@@H](O)CC[C@@H]12 [2-Methoxyestradiol] | 14% and 27.1% | 29.9 | 10.4 | 10.9 | 7.93 | 2.27 | 6.68 | 13.6
CC(C)c1cc(C(C)C)c(CC(=O)NS(=O)(=O)Oc2c(C(C)C)cccc2C(C)C)c(C(C)C)c1 [Avasimibe (CI-1011)] | 79.7% and 76.5% | 64.5 | 80.8 | 92.2 | 68.6 | 78.6 | 92.5 | 84.8
Cc1ccc(O)c(O)c1 [4-Methylcatechol] | 94.8% and 90.4% | 98.3 | 61.1 | 89.5 | 75.4 | 85.3 | 94 | 90.9
CC(C)n1nccc1-c1ncccc1COc1cccc(O)c1C=O [Voxelotor(GBT440, GTx011)] | 97.7% and 98.4% | 91.8 | 104 | 103 | 85.8 | 94 | 99.7 | 98.3
c1ccc(CNc2nc(NCc3ccccc3)c3ccccc3n2)cc1 | 17.4% and 10.9% | 12.4 | 0.92 | 11 | 0.16 | 0.16 | 0.21 | 0.19
O=C(Nc1ncc(SCCN2CCCC2)s1)[C@]1(c2ccc(S(=O)(=O)C3CC3)cc2)C[C@H]1C1CCCCC1 | 0.72% and 0.66% | 0.58 | 2.32 | 11.5 | 0.59 | 0.51 | 0.46 | 0.55
O=S(=O)(c1ccc2c(c1)C(=NO)c1cc(S(=O)(=O)N3CCCCC3)ccc1-2)N1CCCCC1 | 0.51% and 0.55% | 0.51 | 3.1 | 0.51 | 0.31 | 30.1 | 0.87 | 0.36
Cc1c(C(=O)Nc2ccc(N3C[C@@H](C)O[C@@H](C)C3)nc2)cccc1-c1ccc(OC(F)(F)F)cc1 [LDE225 (NVP-LDE225, Erismodegib)] | 82.9% and 91.2% | 91.9 | 86.2 | 102 | 87.7 | 95.9 | 77.6 | 85

SMILES | cell viability (K562; SRSF2 genotype: SRSF2 P95H/wt) | cell viability (K562; SRSF2 genotype: SRSF2 wt/wt) [%] | cell viability (MARIMO; SRSF2 genotype: SRSF2 P95H/wt) [%] | cell viability (MARIMO; SRSF2 genotype: SRSF2 wt/wt) [%] | cell viability (MOLM14; SRSF2 genotype: SRSF2 P95H/wt) [%] | cell viability (MOLM14; SRSF2 genotype: SRSF2 wt/wt) [%] | cell viability (OCI-AML2; SRSF2 genotype: P95H/wt) [%] | cell viability (OCI-AML2; SRSF2 genotype: wt/wt) [%]
Nc1ncnc2c1ncn2[C@@H]1O[C@H](CO)[C@@H](O)[C@H]1O [Adenosine (Adenocard)] | 113% and 107% | 108 | 104 | 98.5 | 104 | 114 | 102 | 106
CC1=C(C(=O)Nc2cc3cn[nH]c3cc2F)C(c2ccc(C(F)(F)F)cc2)CC(=O)N1 (stereo not drawn) | 99.9% and 96.7% | 95.3 | 89.1 | 98.6 | 36.8 | 91.7 | 23.6 | 42.9
Nc1ccc(S(=O)(=O)Nc2ncccn2)cc1 [Sulfadiazine] | 108% and 105% | 108 | 114 | 110 | 103 | 108 | 111 | 110
O=c1c2cc(O)c(O)cc2oc2cc(O)c([C@@H]3O[C@H](CO)[C@@H](O)[C@H](O)[C@H]3O)c(O)c12 [Mangiferin] | 106% and 96.7% | 99.3 | 97.7 | 104 | 103 | 104 | 86.5 | 102
O=C1CC[C@@H](C(=O)N2CSC[C@H]2C(=O)O)N1 [Pidotimod] | 99.7% and 104% | 101 | 104 | 99.1 | 104 | 104 | 114 | 104
Cc1c(Cn2c(C)nc3c(C(=O)O)cc(N4CCOCC4)cc32)cccc1C(F)(F)F | 104% and 97.4% | 108 | 105 | 105 | 83.2 | 89.7 | 92.7 | 95.2
CC(C(=O)Nc1cccc(/N=C/c2c(O)ccc3ccccc23)c1)c1ccccc1 (stereo not drawn) [Salermide] | 82.7% and 84.2% | 83.2 | 90.8 | 93.8 | 104 | 101 | 88.6 | 90.3
CCOC(=O)C1=C(COCCN)NC(C)=C(C(=O)OC)C1c1ccccc1Cl (stereo not drawn) [Amlodipine (Norvasc)] | 83% and 92.4% | 84.4 | 73.8 | 78.3 | 53.3 | 62.5 | 38.9 | 50
CN(CCOc1ccc(CC2SC(=O)NC2=O)cc1)c1ccccn1 (stereo not drawn) [Rosiglitazone (Avandia)] | 101% and 90.7% | 85 | 89.6 | 101 | 90 | 96.6 | 94 | 101
C/C(O)=C(\C#N)C(=O)Nc1ccc(C(F)(F)F)cc1 [Teriflunomide] | 93.8% and 104% | 91.6 | 94.3 | 98.5 | 88.2 | 93.9 | 79.9 | 87.1
C[C@@]1(F)[C@H](O)[C@@H](CO)O[C@H]1n1ccc(=O)[nH]c1=O [2'-deoxy-2'-fluoro-2'-C-methyluridine] | 93.6% and 89.6% | 89.8 | 87.2 | 101 | 87.2 | 91.3 | 86.6 | 104
Cc1cnc(C(=O)NCCc2ccc(S(=O)(=O)NC(=O)NC3CCCCC3)cc2)cn1 [Glipizide (Glucotrol)] | 93.8% and 94.9% | 91.6 | 90.9 | 104 | 94.3 | 92.5 | 96.6 | 97.4
O=C(O)c1ccc(NC(=O)[C@H](Cc2ccc(O)cc2)NC(=O)c2ccccc2)cc1 [bentiromide] | 103% and 106% | 106 | 112 | 111 | 95.6 | 104 | 110 | 96.2
O=C(c1cncc(Br)c1)N1CCC(N2CCCC2)CC1 | 103% and 100% | 98.7 | 106 | 100 | 101 | 101 | 104 | 120
CC1OC2OC3C(OCC(O)C3O)OC(=O)C34CCC(C)(C)CC3C3=CCC5C6(C)CC(O)C(OC7OC(CO)C(O)C(O)C7OC7OCC(OC(=O)CC(C)(O)CC(=O)OC1C(OC1OCC(O)C(O)C1O)C2O)C(O)C7O)C(C)(CO)C6CCC5(C)C3(C)CC4O (stereo not drawn) [Tubeimoside II] | 23.1% and 15.2% | 16.7 | 46.2 | 70.6 | 51.2 | 86.1 | 28.5 | 38.4
O=C(c1ccc(C(=O)N2CCC(N3CCCC3)CC2)c(Nc2ccccc2)c1)N1CCC(N2CCCC2)CC1 | 94.7% and 87.5% | 84.1 | 81.1 | 92.7 | 89 | 89.4 | 93.8 | 89.4
CC(/C=C/C=C(\C)C(=O)O[C@@H]1O[C@H](CO[C@@H]2O[C@H](CO)[C@@H](O)[C@H](O)[C@H]2O)[C@@H](O)[C@H](O)[C@H]1O)=C\C=C\C=C(C)\C=C\C=C(/C)C(=O)O[C@@H]1O[C@H](CO[C@@H]2O[C@H](CO)[C@@H](O)[C@H](O)[C@H]2O)[C@@H](O)[C@H](O)[C@H]1O [Crocin] | 101% and 100% | 99.8 | 95.6 | 100 | 95.2 | 102 | 107 | 102
OC1CCC(Nc2ncc3nc(Nc4c(F)cc(F)cc4F)n([C@H]4CCOC4)c3n2)CC1 (stereo partly drawn) [Tanzisertib(CC-930)] | 101% and 111% | 114 | 116 | 103 | 91.8 | 109 | 117 | 122
CC(CCC(=O)NCCS(=O)(=O)O)C1CCC2C3C(O)CC4CC(O)CCC4(C)C3CCC12C (stereo not drawn) [Taurochenodeoxycholic acid] | 104% and 101% | 99.3 | 103 | 108 | 104 | 104 | 109 | 97.8
Fc1ccc2c(/C=C/c3nn[nH]n3)c[nH]c2c1 | 100% and 102% | 98.6 | 104 | 102 | 94.2 | 96.3 | 102 | 108
